Data taken from PubChem BioAssay (NCATS).
Several values for one entry are separate records, joined by “and”; a condition that tells them apart may be missing. Equal entries are not always repeated. Inconclusive results are not listed. Activity calls are given as the source filed them. Unless noted, calls follow the shape of the dose curve; as a rule, active = well fitted curve in the direction sought with a large enough effect; inconclusive = small, poorly fitted or top-dose-only effect, or another doubt; inactive = no such curve, though single readings can be large; an effect the other way counts as inactive or inconclusive.

Legend:
[1] = Cell Viability - BJ (AID 421; calls by dose curve;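 also: potency is read from the fitted curve at half-maximal effect; cells exposed to compound for 40 hours at 37 °C before readout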); details: BJ fibroblast viability, qHTS
In short: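 Normal human BJ foreskin fibroblasts, 1500/well in complete medium, treated 40 hr at 37 °C. Cellular ATP by CellTiter-Glo luminescence; normalized to DMSO and 100 uM tamoxifen, AC50 from Hill fit.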

[2] = Cell Viability - MRC5 (AID 434; calls by dose curve;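 also: potency is read from the fitted curve at half-maximal effect; potency reflects cytotoxicity seen as loss of intracellular ATP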); details: MRC5 lung fibroblast viability, qHTS
In short: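 MRC5 normal human lung fibroblasts, 1500 cells/well, exposed to compound for 40 hr at 37 C. Cellular ATP was read by CellTiter-Glo luminescence; data normalized to DMSO and 100 uM tamoxifen, with AC50 from Hill fits.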

[3] = Cell Viability - SK-N-SH (AID 435; calls by dose curve;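 also: potency is read from the fitted curve at half-maximal effect; compound exposure lasted 40 h at 37 °C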); details: SK-N-SH neuroblastoma cell viability qHTS
In short: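 Luminescent ATP signal served as the viability read-out after 40 hours of compound treatment of human neuroblastoma SK-N-SH cells. Concentration-response data, scaled between DMSO and 100 uM tamoxifen, gave AC50 values by standard Hill modeling.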

[4] = Cell Viability - N2a (AID 540); details: N2a mouse neuroblastoma cell viability; activity change, negative = cytotoxicity: at 92.2 µM (top of the series); also: nearly all actives have a fitted effect of over 45% in size; also: potency is read from the fitted curve at half-maximal effect;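 as to activity change, negative = cytotoxicity: plate controls were DMSO alone for no effect and tamoxifen control for full effect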
In short: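 Mouse neuroblastoma N2a cells (1500/well) were preincubated 5 hr at 37 °C, then exposed to compounds for 40 hr at 37 °C in complete medium. Viability was read as intracellular ATP by CellTiter-Glo luminescence; AC50 from Hill fits.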

[5] = Cell Viability - SH-SY5Y (AID 544); details: SH-SY5Y neuroblastoma cell viability; viability change, negative = cytotoxic: at 92.2 µM (top of the series); also: nearly all actives have a fitted effect of over 55% in size; also: potency is read from the fitted curve at half-maximal effect
In short: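 Human neuroblastoma SH-SY5Y cells (1500/well) in complete medium were exposed to compounds for 40 hr at 37 °C; intracellular ATP was then quantified by CellTiter-Glo luminescence after 20 min at room temperature. AC50 came from Hill-equation concentration-response fits.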

[6] = Cell Viability - Renal Proximal Tubule (AID 545); details: renal proximal tubule cells viability, primary cells of rat origin; activity change, negative = cytotoxicity: at 91.7 µM (top of the series); also: nearly all actives have a fitted effect of over 40% in size
In short: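 Luminescent ATP signal (CellTiter-Glo) served as the viability read-out after 40 hr compound exposure of freshly isolated rat proximal tubule cells at 37 °C. Concentration-dependent ATP loss was fitted with the Hill equation to give AC50.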

[7] = Cellular Toxicity (caspase-3) HepG2 (AID 654);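 also: cells exposed to compound for 16 hours before reading; 0% = DMSO alone and 100% = caspase signal from 100 µM tamoxifen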
In short: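 HepG2 cells (1500/well) in complete medium were treated with compounds for 16 hr at 37 °C. Caspase-3/7 activity was then read as luminescence from peptide-aminoluciferin cleavage. AC50 came from Hill fits, normalized to DMSO and 100 uM tamoxifen.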

[8] = Cellular Toxicity (caspase-3) HUV-EC-C (AID 656)
In short: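 qHTS; HUV-EC-C, 1000 cells/well; 5 hr settle, 16 hr cmpd, 37°C; Caspase-Glo 3/7, 20 min RT; luminescence. Norm: DMSO = 0%, tamoxifen 100 uM = 100%. Hill-fit AC50.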

[9] = Cellular Toxicity (caspase-3) Mesangial (AID 660); details: mesangial cells, normalized: DMSO 0%, 100 µM tamoxifen 100%; at 91.7 µM (top of the series);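 also: cells exposed to compound for 16 h before the caspase read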
In short: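 Human renal glomerular mesangial cells (1000/well) were treated with compounds for 16 h at 37 °C in complete medium, then caspase 3/7 activity was read by Caspase-Glo luminescence. Data were normalized to DMSO and 100 uM tamoxifen; AC50 from Hill fits.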

[10] = Cellular Toxicity (caspase-3) N2a (AID 665); details: Potency: caspase-3 activation;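 also: compound exposure lasted 16 h at 37 °C before readout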
In short: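 Mouse N2a neuroblastoma cells (1500/well) were treated with compounds for 16 h at 37 °C, then caspase-3/7 activity was read by Caspase-Glo luminescence after 1 h at room temperature. Data were normalized to DMSO and 10 uM staurosporine; AC50 from Hill fits.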

[11] = Cellular Toxicity (caspase-3) Renal Proximal Tubule (AID 667);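 also: cells exposed to compound for 16 hours at 37 °C before detection; 0% = DMSO basal and 100% = 10 µM staurosporine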
In short: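 AC50 derived by standard Hill fit of concentration-response data, normalized between DMSO basal and 10 uM staurosporine as 100% stimulation. Cells: primary rat kidney proximal tubule, 16 h treatment at 37 °C.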

[12] = target: Cytochrome P450 3A4 (Homo sapiens) (UniProt P08684); experiment: qHTS Assay for Inhibitors and Substrates of Cytochrome P450 3A4 (AID 884); also: nearly all actives have a fitted effect of over 50% in size; also: potency is read from the fitted curve at half-maximal effect
Cytochrome P450 3A4 (Homo sapiens), sequence (P08684 whole entry, looked up): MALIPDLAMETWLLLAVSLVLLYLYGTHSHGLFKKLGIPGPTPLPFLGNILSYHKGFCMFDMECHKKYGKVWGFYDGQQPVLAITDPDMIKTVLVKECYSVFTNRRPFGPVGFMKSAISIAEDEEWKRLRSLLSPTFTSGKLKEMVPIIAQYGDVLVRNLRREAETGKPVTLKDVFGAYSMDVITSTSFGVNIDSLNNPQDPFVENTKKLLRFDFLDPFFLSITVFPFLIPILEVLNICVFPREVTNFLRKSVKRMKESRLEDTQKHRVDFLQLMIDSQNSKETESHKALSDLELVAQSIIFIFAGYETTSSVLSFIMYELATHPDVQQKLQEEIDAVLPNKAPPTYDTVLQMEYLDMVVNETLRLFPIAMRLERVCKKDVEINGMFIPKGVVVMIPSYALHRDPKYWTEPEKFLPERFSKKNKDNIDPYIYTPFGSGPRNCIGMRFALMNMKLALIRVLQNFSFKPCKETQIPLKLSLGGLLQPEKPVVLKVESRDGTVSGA
In short: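 20 nM human CYP3A4 with 25 uM Luciferin-PPXE (at KM) in 200 mM KPO4, preincubated 10 min with compound; NADPH regeneration started a 60 min RT reaction. Luciferin detected by luminescence, normalized to 57 uM ketoconazole as full inhibition.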

[13] = target: Peroxisome proliferator-activated receptor alpha (Homo sapiens) (UniProt Q07869); experiment: qHTS assay for small molecule agonists of the peroxisome proliferator-activated receptor alpha (PPARalpha) signaling pathway (AID 651778); details: PathHunter PPARalpha complementation, chemiluminescence, 6 h; max response: stronger effect = higher value; also: % of control where 0% means no effect
Peroxisome proliferator-activated receptor alpha (Homo sapiens), sequence (Q07869 whole entry, looked up, the tested form may be a part): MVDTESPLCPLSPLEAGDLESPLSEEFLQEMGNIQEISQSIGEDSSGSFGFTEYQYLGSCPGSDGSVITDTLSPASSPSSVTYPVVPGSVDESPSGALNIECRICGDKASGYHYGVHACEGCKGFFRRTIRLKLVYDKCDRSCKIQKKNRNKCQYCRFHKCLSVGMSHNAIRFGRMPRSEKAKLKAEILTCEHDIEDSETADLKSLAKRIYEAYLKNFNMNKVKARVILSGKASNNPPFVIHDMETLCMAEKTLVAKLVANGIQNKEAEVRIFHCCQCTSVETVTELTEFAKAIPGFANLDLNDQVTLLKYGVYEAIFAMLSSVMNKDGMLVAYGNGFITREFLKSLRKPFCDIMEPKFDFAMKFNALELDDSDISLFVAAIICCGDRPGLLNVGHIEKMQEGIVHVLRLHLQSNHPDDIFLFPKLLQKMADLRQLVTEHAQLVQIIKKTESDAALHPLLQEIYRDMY
In short: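 Enzyme-fragment complementation assay in which ligand-bound PPARalpha translocates and forms an active enzyme that generates chemiluminescence. Cells were plated overnight, exposed to compound for 6 hr at 37 C, and then given detection reagent for 60 min at room temperature.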

[14] = qHTS assay for cell viability of HEK293 cells (AID 743288); details: ATP luminescence (CellTiter-Glo), 18 h; max response: stronger effect = lower value; also: nearly all actives have a fitted effect of over 50% in size; also: potency is read from the fitted curve at half-maximal effect; as to max response: % is scaled to controls: 0 for no effect and ±100 for the full control effect
In short: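 HEK293 parental, 2,000 cells/well; ≥5 h pre-incubation 37 C; pintool compound addition; 18 h, 37 C; CellTiter-Glo 30 min RT; luminescence read.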

[15] = qHTS assay for cell viability of the p53RE-bla HCT-116 cell line (AID 743292); also: nearly all actives have a fitted effect of over 55% in size; also: potency is read from the fitted curve at half-maximal effect; as to activity change, negative = cytotoxicity: % is scaled to controls: 0 for no effect and ±100 for the full control effect
In short: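 Compound-exposed HCT-116 (p53RE-bla) cells, 4,000 per well, were kept 16 h at 37 C following a 5 h preincubation. Cell number was estimated from total ATP by CellTiter-Glo luminescence read after 30 min at room temperature.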

[16] = target: Cytochrome P450 1A2 (Homo sapiens) (UniProt P05177); experiment: p450-cyp1a2 (AID 410; calls by dose curve;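 also: -100% = full effect of reference inhibitor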)
Cytochrome P450 1A2 (Homo sapiens), sequence (P05177 whole entry, looked up): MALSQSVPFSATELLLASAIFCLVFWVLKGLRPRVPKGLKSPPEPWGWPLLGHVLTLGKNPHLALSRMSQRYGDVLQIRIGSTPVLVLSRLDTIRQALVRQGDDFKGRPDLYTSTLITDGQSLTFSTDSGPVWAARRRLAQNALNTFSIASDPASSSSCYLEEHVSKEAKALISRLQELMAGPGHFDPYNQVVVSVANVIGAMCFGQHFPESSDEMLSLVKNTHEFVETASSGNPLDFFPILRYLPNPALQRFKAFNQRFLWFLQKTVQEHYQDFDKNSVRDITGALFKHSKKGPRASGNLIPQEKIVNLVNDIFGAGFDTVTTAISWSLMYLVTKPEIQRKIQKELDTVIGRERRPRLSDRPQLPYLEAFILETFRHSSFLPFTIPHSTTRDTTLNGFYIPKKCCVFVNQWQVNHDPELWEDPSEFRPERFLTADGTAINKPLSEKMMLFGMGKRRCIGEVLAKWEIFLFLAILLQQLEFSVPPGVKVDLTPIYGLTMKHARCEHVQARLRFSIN
In short: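 Human CYP1A2 (20nM) demethylated Luciferin-ME at its Km (100uM) in 100mM KPO4. After 10 min compound preincubation, NADPH regeneration ran the reaction 60 min at room temperature. Luciferin was read by luminescence, normalized to 57 uM furafylline.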

[17] = target: Cytochrome P450 3A4 (Homo sapiens) (UniProt P08684); experiment: qHTS Assay for Activators of Cytochrome P450 3A4 (AID 885); also: nearly all actives have a fitted effect of over 65% in size
In short: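 Human CYP3A4 (20 nM) with Luciferin-PPXE at 25 uM (its KM) in 200 mM KPO4; 10 min compound preincubation, then NADPH regeneration and 60 min reaction at RT. Luciferin read by luminescence; normalized to 57 uM ketoconazole full inhibition.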

O=C(/C=C/c1ccc(O)c(O)c1)OC1C[C@](O)(C(=O)O)C[C@@H](O)[C@H]1O (some centres undefined)
inactive: Potency [1] > 92 µM | Potency [2] > 92 µM | Potency [3] > 92 µM | Potency [4] | Potency [5] | Potency [6] | Potency [7] | Potency [8] | caspase-3 activation [9] -0.588% and 1.58% | Potency [10] | outcome [11] | Potency [12] | max response [13] -2.67% and 0.743% | max response [14] 5.94% and -3.39% | Potency [15]

CCC/C=C(\CCC)C(NS(=O)(=O)c1ccc(C(F)(F)F)cc1)c1ccc(C(=O)OC)cc1 (centres undefined)
inactive: Potency [16] | Potency [17]

COC(=O)[C@@]1(Cc2ccccc2)[C@@H]2C(=CC(=O)[C@H]2CC(=O)C(=O)N(C)C)CN1C(=O)c1ccccc1
inactive: Potency [16] | Potency [17]
active: Potency [12] 7.94 µM

Oc1ccc2cc(SSc3ccc4cc(O)ccc4c3)ccc2c1
active: Potency [1] 49.1 µM | Potency [2] 38.3 µM | Potency [3] 42.5 µM | activity change, negative = cytotoxicity [4] -111% | viability change, negative = cytotoxic [5] -101% | activity change, negative = cytotoxicity [6] -82.8% | Potency [12] 15.8 µM
inactive: Potency [7] | Potency [8] | caspase-3 activation [9] -1.21% | Potency [10] | outcome [11] | Potency [17] | max response [13] -7.41% | max response [14] -14.6% | Potency [15]

c1ccc2c(c1)-c1cccc3c1c-2cc1ccccc13
inactive: Potency [1] > 92 µM | Potency [2] > 92 µM | Potency [3] > 92 µM | Potency [4] | Potency [5] | Potency [6] | Potency [7] | Potency [8] | caspase-3 activation [9] -0.695% | Potency [10] | outcome [11] | Potency [12] | max response [13] -0.066% and -2.89% | max response [14] -13.5% and -14.9% | Potency [15]

CNc1ccc(O)cc1
active: Potency [3] 23.5 µM | Potency [4] 31.6 µM | Potency [5] 2 µM | Potency [12] 12.6 µM | Potency [14] 35.5 µM | Potency [15] 70.8 µM
inactive: Potency [7] | Potency [8] | caspase-3 activation [9] -3.33% | Potency [10] | outcome [11] | Potency [17] | max response [13] -6.09%
